Measured values reported in PubChem BioAssay (NCI).
This is part of a sample that, as a whole, favours compounds with a hit. Of some 83,000 tested, about 20% had one in any assay.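 Negative percent growth values reflect cell death: -40 means 40% of the cells present at the start died, and -100 means all died.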 Unmarked numbers belong to inactive results. Calls of active or inactive are those of the source. The calls were made as follows: active = growth percent below 10; inactive = the rest.

Legend:
Experiment in all cases: NCI-60 one-dose screen, 48 h (100 = growth as untreated, 0 = no growth, -100 = all killed)
Details in all cases: 10 µM unless noted
SR leukemia = tested on: SR leukemia
OVCAR-8 ovarian = tested on: OVCAR-8 ovarian
OVCAR-5 ovarian = tested on: OVCAR-5 ovarian
OVCAR-4 ovarian = tested on: OVCAR-4 ovarian
SK-OV-3 ovarian = tested on: SK-OV-3 ovarian
OVCAR-3 ovarian = tested on: OVCAR-3 ovarian
HS 578T breast = tested on: HS 578T breast
NCI/ADR-RES ovarian = tested on: NCI/ADR-RES ovarian
T-47D breast = tested on: T-47D breast
BT-549 breast = tested on: BT-549 breast
MDA-MB-435 melanoma = tested on: MDA-MB-435 melanoma
SW-620 colon = tested on: SW-620 colon
MCF7 breast = tested on: MCF7 breast
HCT-116 colon = tested on: HCT-116 colon
HCC-2998 colon = tested on: HCC-2998 colon
KM12 colon = tested on: KM12 colon
IGROV1 ovarian = tested on: IGROV1 ovarian

Row | SMILES | growth (SR leukemia) | growth (OVCAR-8 ovarian) | growth (OVCAR-5 ovarian) | growth (OVCAR-4 ovarian) | growth (SK-OV-3 ovarian) | growth (OVCAR-3 ovarian) | growth (HS 578T breast) | growth (NCI/ADR-RES ovarian) | growth (T-47D breast) | growth (BT-549 breast) | growth (MDA-MB-435 melanoma) | growth (SW-620 colon) | growth (MCF7 breast) | growth (HCT-116 colon) | growth (HCC-2998 colon) | growth (KM12 colon) | growth (IGROV1 ovarian)
1 | COC(=O)CCC/C=C\C[C@H]1C=CC(=O)/C1=C/C[C@@H](O)CCc1cccc(C(F)(F)F)c1 | -15.3% (active) | 8.44% (active) | -26.6% (active) | 20% | 24.6% | -62.5% (active) | 32.3% | 9.64% (active) | 9.77% (active) | -11.4% (active) | -82.2% (active) | -40% (active) | 6.5% (active) | -89% (active) | -89.6% (active) | -51.9% (active) | 
2 | COc1ccc(CNC(=O)[C@H](O)[C@@H](N)Cc2ccccc2)cc1 | 93.4% | 108% | 98% | 104% | 110% | 119% | 102% | 109% | 110% | 109% | 104% | 104% | 94.5% | 109% | 105% | 101% | 
3 | CCCCn1c(-c2ccc(-c3nc(-c4ccc(Cl)cc4)no3)cc2)nc(-c2ccccc2)c1-c1ccccc1 | 6.15% (active) | 88.5% | 85.4% | 82% | 88.8% | 93.9% | 95.4% | 82.5% | 76.3% | 101% |  | 88.8% | 79% | 75.4% | 105% | 95.2% | 
4 | c1ccc(CO[C@H]2CO[C@H]3[C@@H]2OC[C@@H]3Oc2ccc(Nc3ncnc4ccsc34)cc2)cc1 | 60.6% | 81.6% | 94.9% | 81.8% | 95.8% | 93.7% | 90.5% | 73.3% | 38.9% | 68.9% | 83.9% | 87.6% | 64.9% | 68.9% |  | 86.2% | 
5 | COC1=C(C)C(=O)c2c(c(CCCl)c3n2CCC3OC(C)=O)C1=O (centres undefined) | 1.94% (active) | 10.2% | 4.93% (active) | 72% | -21.6% (active) | -23.3% (active) | -22.9% (active) | 8.95% (active) | 60.6% | -48.2% (active) | -58% (active) | 3.87% (active) | -39.9% (active) |  | -48.1% (active) | -18.6% (active) | 
6 | O=c1c2cc(F)ccc2sc2c(NCCCNCCO)nc3ccc(F)cc3c12 | -25.8% (active) | 58.5% | 73.7% |  | 80.4% | 30.4% | 61% | 66.5% | 70.2% | 83.9% | -28.4% (active) | -39.7% (active) | 47.9% | -72.8% (active) | 1.69% (active) | 24.9% | 43.6%
7 | COc1ccc(C2C(C#N)=C(N)Oc3c2sc2c(C)cccc32)cc1 (centres undefined) | 15.4% | 22.6% | 23.5% |  | 67.4% | 4.88% (active) | 18.6% | 4.33% (active) | 46.9% | 25.1% |  | 26% | 10.8% | 13.2% | 11% | 11.7% | 23.3%
8 | O=C1CCC/C=C\C[C@H]2C=CC(=O)/C2=C/C[C@H](CCc2cccc(C(F)(F)F)c2)O1 | -4.73% (active) | 5.51% (active) | -16.9% (active) | 12.8% | -34.9% (active) | -65.8% (active) | 14.3% |  | -28% (active) | -29.3% (active) | -42.1% (active) | -32% (active) | -6.2% (active) | -82% (active) | -74.4% (active) | -63.5% (active) | 
9 | N#Cc1c(-c2ccc(Cl)cc2)nc(NCCO)[nH]c1=O | 99.5% | 103% | 91.6% | 108% | 102% |  | 109% | 98.8% | 89.4% | 102% | 106% | 112% | 95.3% | 104% | 103% | 96.9% | 
10 | COc1cccc(Cc2nn3cc(-c4ccccc4)nc3s2)c1 | 16.3% |  | 114% | 98.4% | 103% | 85.5% | 106% | 101% | 91.2% | 91.6% | 79.2% | 30.6% | 27.5% | 2.81% (active) | 104% | 88.8% | 86.4%
11 | COc1ccc2[nH]c(-c3ccccc3)c(/C=C(\C#N)S(=O)(=O)c3ccccc3)c2c1 | 2.79% (active) | 60.7% | 101% |  | 73.3% | 45.1% | 67.3% | 30.5% | 38.1% | 64.5% | 2.24% (active) | 35.6% | 26.2% | 31.4% | 68.4% | 33.4% | 67%
12 | COc1cc(C2CC(c3ccc(SC)cc3)=NN2C(C)=O)cc(OC)c1OC (centres undefined) | 33.8% | 80.3% | 100% |  | 89% | 21.7% | 79.7% | 24.4% | 72.1% | 36.4% | -28.5% (active) | 38.5% | 41.9% | 41.5% | 61% | 39.4% | 53.8%
13 | O=C(Nc1nc2ccc(F)cc2s1)c1cccnc1Nc1ccc(Cl)cc1Cl | 32.8% | 19.5% | 64.3% |  | 44% | -3.55% (active) | 20.9% | 1.58% (active) | 0.802% (active) | -9.44% (active) | 26.3% | 20.2% | 13% | 11% | 8.35% (active) | 9.49% (active) | 30.5%
14 | CCOC(=O)C1=C(N)Oc2c(sc3c(C)cccc23)C1c1ccc(Cl)cc1 (centres undefined) | 17.5% | 36.8% | 41.6% |  | 54.7% | 0.78% (active) | 18.9% | 24.6% | 17.6% | 65.7% |  | 23.7% | 8.74% (active) | 23.9% | 49.3% | 15.3% | 22.6%
15 | COc1cc(/C=C/c2ccccc2)cc(OC)c1 | 86.7% | 97.7% | 95.6% |  | 106% | 105% | 104% | 99.6% | 77.9% | 101% | 103% | 100% | 71.4% |  | 102% | 95.6% | 84.6%
16 | Cc1ccc(S(=O)(=O)N/N=C/C2(c3ccccc3)CC2)cc1 | 101% |  | 109% | 98.8% | 110% | 111% | 102% | 107% | 101% | 102% | 104% | 97.1% | 88.6% | 98.7% | 111% | 107% | 116%
17 | COc1cc2cc(Oc3ccc(NC(=O)Nc4cccc(C(F)(F)F)c4)cc3)c(C)nc2cc1OCCN1CCOCC1 | 9.31% (active) | 25.1% | 109% |  | 92% |  | 86% | 45.3% | 30.3% | 70.8% | 30.4% | 36.9% | 9.35% (active) | 17.4% | 89.2% | 29.8% | 57.7%
18 | NS(=O)(=O)c1ccc(N=Nc2ccc(-c3nn4cc(-c5ccccc5)nc4s3)cc2)cc1 | 90.6% |  | 103% | 99.7% | 88.8% | 102% | 94.2% | 107% | 87.6% | 84.8% | 101% | 96.2% | 94% | 88.8% | 104% | 95.7% | 117%
19 | COc1ccc(-c2nc3sc(-c4ccccc4)cn3n2)cc1 | 41.2% |  | 108% | 62.2% | 67.8% | 58.2% | 59.9% | 34% | 34.6% | 73.3% | -8.6% (active) | 35.1% | 25.1% | 40% | 77.3% | 29.5% | 47.8%
20 | CCCCNC(=O)Oc1ccc(/C(=C(\C)c2ccc(Cl)cc2)c2ccc(OCCN(CC)CC)cc2)cc1 | 3.33% (active) |  | 73.4% | 69.6% | 75.3% | 69.1% | 74.4% |  | 42.2% | 80.3% | 66.4% | 79.8% | 30.1% |  | 80.6% | 68.2% | 81.6%
